# Measured values taken from PubChem BioAssay (NCI).
# The panel holds about 83,000 compounds, 20% with a hit somewhere; the sample as a whole holds those more often.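 Each cell line was grown in a 96-well plate and treated with one concentration of compound for 48 hours. Values below 10 were considered active.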 A number with no mark means an inactive call. Calls of active or inactive are those of the source.
# Tested on: OVCAR-8 ovarian
# Test: NCI-60 one-dose screen, 48 h (100 = growth as untreated, 0 = no growth, -100 = all killed)
# Conditions: 10 µM unless noted
# Protocol: Growth inhibition of the OVCAR-8 human tumor cell line is measured as a screen for anti-cancer activity. Cells are grown in 96 well plates and exposed to the test compound for 48 hours. Compounds are tested at a single concentration, which is 10^-5 M for most compounds. The reported endpoint is percent growth (GI% or GIPRCNT), where numbers from 0 - 100% represent growth inhibition, and numbers from -100% - 0 represent cell death. For example, a value of 40 represents 60% growth inhibition. A value of 0 means no net growth occurred over the course of the experiment. A value of -40 indicates 40% of cells at the beginning of the experiment died by the end of the experiment. A value of -100 means all cells are dead at the end of the experiment.
# NCI-60 Human Tumor Cell Lines Screen was performed using the standard one-dose NCI protocol, which is described in more detail at https://dtp.cancer.gov/discovery_development/nci-60/default.htm.
# Compounds with GIPRCNT values below 10 were considered active. Activity score was based on GIPRCNT using the following formula: […]
# Score is 0 for GIPRCNT values of 100 or above, 50 for GIPRCNT values of 0, and 100 for GIPRCNT values of -100.
row,SMILES,growth
1,O=C1c2cccc(NCCN=Cc3cc([N+](=O)[O-])ccc3O)c2C(=O)c2c(NCCN=Cc3cc([N+](=O)[O-])ccc3O)cccc21,78.5%
2,N#C/C(=C/C=C/c1cccc(Cl)c1)S(=O)c1ccccc1 (stereo not given),-2.48% (active)
3,C[n+]1cc2c3c(ccc2c2ccc4cc5c(cc4c21)OCO5)OCO3,-79.5% (active)
4,O=C(CSc1nccc(Nc2ccc(S(=O)(=O)Nc3nccs3)cc2)n1)c1ccc(F)cc1,98.1%
5,COc1cc(C2CC(=O)Nc3c2c(C)nn3-c2nc3ccccc3[nH]2)cc2c1OCC(=O)N2 (stereo not given),34.9%
6,COc1cccc(Nc2nccc(Nc3ccc4[nH]ncc4c3)n2)c1,-80.5% (active)
7,O=C(NCCNc1cc(-c2cn(-c3ccccc3)nc2-c2cccc(O)c2)ccn1)Nc1ccccc1,74.3%
8,Cc1ccc(CCC(=O)Nc2ncc(Cc3cc(Cl)ccc3Cl)s2)o1,11.8%
9,CC1=C(SCCC(=O)OC(C[Se]C2=C(C)C(=O)c3ccccc3C2=O)C(=O)NCCCCCC(=O)OCc2ccccc2)C(=O)c2ccccc2C1=O (stereo not given),39%
10,CN1CCN(CC(=O)Nc2nc(-c3cccc(NS(=O)(=O)c4cccc5c(N(C)C)cccc45)c3)cs2)CC1,87.9%
11,COc1ccc2oc3c(C)c4c(c(C)c3c2c1)C(=O)N(Cc1ccccc1)C4=O,91.2%
12,Nc1nc(N)c2c(n1)NC(c1ccccc1)C1CCc3ccccc3C1=N2 (stereo not given),64.9%
13,COc1ccc2c(c1)[nH]c(=O)c1c3cccnc3cn21,8.08% (active)
14,CC(=O)n1c(-c2ccc(Cl)cc2)nc2c(c1=O)C(c1ccc(Cl)cc1)c1sc3c(Cl)cccc3c1O2 (stereo not given),-31.5% (active)
15,CCc1ccccc1NC(=O)/C(C#N)=C/c1ccc(OC)cc1,89.5%
16,COc1ccc(OC)c2c1[nH]c(=O)c1c3ncccc3cn21,16.8%
17,CC(C)Sc1nc(NNC(N)=S)c(C#N)c(-c2ccc(F)cc2)n1,97.4%
18,CCN1CCN(c2cc(C)nc(NCc3cc(Nc4ccnc5cc(Cl)ccc45)ccc3F)n2)CC1,69.6%
19,O=C(COc1ccc(/C=C2\Oc3ccccc3C2=O)cc1)Nc1nc2ccccc2s1,18.8%
20,OC(c1cccc(-n2ccc(C(F)(F)F)n2)c1)c1cnccc1NC1CCCCCC1 (stereo not given),6.25% (active)

row,SMILES,growth
1,Cn1c2c(c3ccc(Cl)c(Cl)c31)C(C#N)C1(CCNCC1)NC2=O (stereo not given),67.8%
2,CCN1C(=O)N(CC)C2Nn3c(s/c(=C\c4cccc([N+](=O)[O-])c4)c3=O)=NC21 (stereo not given),44.7%
3,Cn1cc(-c2csc(-c3ccccc3)n2)c2cccnc21,2.29% [100 µM] (active)
4,COc1cccc(-c2nn(-c3ccccc3)cc2-c2ccnc(NCCCNC(=O)c3cccc(C(F)(F)F)c3)c2)c1,22.4%
5,COc1ccc2nc(NNC(=O)c3cnccn3)c3cccn3c2c1,5.98% (active)
6,CC1(C)CC[C@]2(C(=O)N3CCOCC3)CC[C@]3(C)C(=CC[C@@H]4[C@@]5(C)CC[C@H](OC(=O)c6cccnc6)C(C)(C)[C@@H]5CC[C@]43C)[C@@H]2C1,76.6%
7,Cc1cc(NCc2cc(Nc3ccnc4cc(Cl)ccc34)ccc2F)nc(N2CCN(c3ccccc3)CC2)n1,58.8%
8,NC1=NCc2nc3ccccc3c(=O)n2C1,102%
9,CN(C)CCCn1c(=O)c2ccccc2c2ccccc21,49.8%
10,O=C1Nc2ccccc2/C1=C/c1cn(C(=O)c2c(Cl)cccc2Cl)c2ccccc12,52.3%
11,O=C(O)C1CCC(=O)N1C(=O)OCc1ccccc1 (stereo not given),96.3%
12,NC(=O)c1ccc[n+]([C@@H]2O[C@H](COP(=O)([O-])OP(=O)(O)OC[C@H]3O[C@@H](n4cnc5c(N)ncnc54)[C@H](O)[C@@H]3O)[C@@H](O)[C@H]2O)c1,96.8%
13,CN(C)c1ccc(/C=C/C(=O)c2cccc(Nc3nc(Nc4ccccc4)nc(Nc4ccccc4)n3)c2)cc1,81.2%
14,COC(=O)[C@]12CC[C@@H](C)[C@H](C)[C@@H]1C1=CC[C@@H]3[C@@]4(C)C(C=O)=C[C@@](C)(COS(C)(=O)=O)[C@@H]4C(=O)C[C@@]3(C)[C@]1(C)CC2,44.6%
15,COC(=O)/C=C1\S/C(=N\NS(=O)(=O)c2ccc(C)cc2)N(c2ccccc2)C1=O,99.8%
16,CCCCCCCOc1c(OC)cc(C2CC(=O)Nc3c2c(C)nn3-c2nc3ccccc3[nH]2)cc1OC (stereo not given),-19.4% (active)
17,COc1cccc(/C=C/C(=O)c2c(C)nc3ccccc3c2/C=C/c2ccc(C)cc2)c1OC,49.6%
18,CNS(=O)(=O)c1n[nH]nc1-c1cc(C(C)(C)C)c(O)c(C(C)(C)C)c1,100%
19,C#CCOc1nc(C)cc(C)c1C#N,102%
20,CCCCCc1nc2c(c3c1CCCC3)CCCC2,59.8%
